The values below come from PubChem BioAssay AID589 (National Center for Advancing Translational Sciences (NCATS), 2007).

The whole screen tested about 59,000 compounds, of which about 6,200 (11%) were called active. About 9% were inconclusive and are not listed. Rule as the data show it: active = max dye-equivalent concentration above about 10 nM; inconclusive = mostly about 1.1 nM to 9.6 nM; inactive = weaker than that. The sample as a whole holds a higher share of actives than the screen did.

A short description of the assay: qHTS Assay for Spectroscopic Profiling in 4-MU Spectral Region. Conditions: compound autofluorescence, 340/450 nm, 4-MU equivalents; hits give high values. The method, boiled down:
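Compounds in 100 mM Tris, pH 8.0, incubated 15 min at room temperature, then fluorescence read at 340 nm excitation/450 nm emission. Signal converted to 4-MU dye-equivalent concentration using an on-plate six-point 4-MU standard curve.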
On the technique in general: In qHTS, concentration-response curves come from the screen itself.
Turning to `CCN1C(=O)/C(=C\N2CCN(c3ccccc3)CC2)SC1=S`, the max dye-equivalent concentration entry was “inactive”.
As to `O=C(O)Cc1ccc(NC(=O)c2cccs2)cc1`, the max dye-equivalent concentration result was “inactive”.
For the compound `COc1ccccc1-n1cnc2cc(C(=O)NCC3CCCO3)ccc21` (stereo not given), the max dye-equivalent concentration entry is “inactive”.
Consider `COc1ccc(CCNS(=O)(=O)c2ccc(F)cc2)cc1OC`, for which the max dye-equivalent concentration entry was “inactive”.
With `O=C(Nc1ccon1)c1sc2ccccc2c1Cl`, the max dye-equivalent concentration entry is “inactive”.
For `CN(C)C(=O)c1ccc(-c2cncnc2Nc2ccccc2)cc1` the value was “inactive”; for `CC(C)OC(=O)c1cc(NC(=O)C2C3CCC(O3)C2C(=O)O)cc(C(=O)OC(C)C)c1` (stereo not given), 14 nM (active); for `CC(C)CCNC(=O)CN(C(=O)Cn1nnc(-c2ccc(F)cc2)n1)C1CCCC1`, “inactive”.
As for `COc1ccc(OC)c(NC(=O)CSc2nc3cccnc3n2C)c1`, the max dye-equivalent concentration result is “inactive”.
For `COc1ccccc1N1CCN(C(=O)CSc2nnc(-c3ccoc3C)o2)CC1` the value was “inactive”.
On to `CCOc1ccc2c(c1)cc(CN(C(=O)CC)C1CCCCC1)c1nnnn12`, for which the max dye-equivalent concentration entry was “inactive”.
As for `COc1ccc(-c2c3c(=O)n(C)c(=O)n(C)c3cn2-c2cccc(OC)c2)cc1`, the max dye-equivalent concentration is 12 nM (active).
For `CCOC(=O)CSc1nnc(-c2ccco2)n1C` the value was “inactive”; for `CCOC(=O)C1CCCN(C(=O)c2cncc(Br)c2)C1` (stereo not given), “inactive”; for `CCCCCC(=O)Nc1ccc2oc(-c3ccncc3)nc2c1`, 23 nM (active).
For the compound `O=C(NCc1ccco1)c1nc(-c2ccccc2)n(-c2ccccc2)n1`, the max dye-equivalent concentration entry is “inactive”.
For `CCCOC(=O)C1=C(C)NC2=C(C(=O)C(C(=O)OC)C(C)C2)C1c1ccc(N(C)C)cc1` (stereo not given) the value was 23 nM (active); for `COCCNc1cc(-c2c(C)noc2C)ncn1`, 11 nM (active); for `COc1ccc(Cl)cc1S(=O)(=O)N1CCN(CC(=O)C(C)(C)C)CC1`, “inactive”.
For `O=C(c1ccco1)N1CCN(C(=O)C2c3ccccc3Oc3ccccc32)CC1` the value was “inactive”; for `C=CCn1c(SCC(=O)Nc2nc3ccccc3s2)nnc1-c1ccccc1O`, “inactive”; for `Cc1nnc2sc(-c3ccco3)nn12`, “inactive”.
Take `CN1CCN(c2ncncc2-c2ccc(C(=O)N(C)C)cc2)CC1`: the max dye-equivalent concentration result was “inactive”.
In the case of `COc1cccc(NC(=O)C2CCCN2C(=O)OCc2ccccc2)c1` (stereo not given), the max dye-equivalent concentration entry is “inactive”.
As for `CCc1nnc(NC(=O)C2CCCN2S(=O)(=O)c2ccccc2)s1` (stereo not given), the max dye-equivalent concentration was 18 nM (active).
Turning to `CCCCN(C)Cc1c(C)[nH]c2ccc(Cl)cc2c1=O`, the max dye-equivalent concentration entry was “inactive”.
Regarding `Cc1ccc(-c2noc(-c3ccccc3C(=O)NCC3CCCO3)n2)cc1` (stereo not given), the max dye-equivalent concentration result is “inactive”.
In the case of `COc1ccccc1CN1CC2(CCN(S(=O)(=O)c3ccccc3)CC2)C1`, the max dye-equivalent concentration entry was “inactive”.
For `Cc1csc(NC(=O)CN2CCCCCC2)n1`, the max dye-equivalent concentration entry was “inactive”.
Consider `O=C(c1ccc2c(c1)C(=O)N(c1ccc(Cl)cc1)C2=O)N1CCN(c2ccccn2)CC1`, for which the max dye-equivalent concentration entry was “inactive”.
For `COc1ccccc1NC(=O)CSc1nc2sc(C)c(C)c2c(=O)n1Cc1ccco1` the value was “inactive”.
Consider `COc1ccc(-c2nnc(SCC(=O)c3cccs3)o2)c(OC)c1`, for which the max dye-equivalent concentration entry was “inactive”.
For `CCOc1cccc(-n2nnnc2-c2ccc(OC)cc2)c1` the value was “inactive”; for `C[C@]1(O)CC[C@H]2[C@H]3CC=C4N5CCN=C5CC[C@@]4(C)[C@H]3CC[C@@]21C`, “inactive”; for `CCCc1[nH]nc2c1C(c1c(C)nn(-c3ccccc3)c1Cl)C(C#N)=C(N)O2` (stereo not given), “inactive”.
On to `CCCCNc1nc2c(c(=O)[nH]c(=O)n2C)n1CCOc1ccccc1`, for which the max dye-equivalent concentration entry was “inactive”.
In the case of `O=S(=O)(Nc1ccccc1N1CCOCC1)c1ccc(Cl)s1`, the max dye-equivalent concentration result was “inactive”.
For the compound `CCOc1ccc2cc(C#N)c(SCC(=O)OC)nc2c1`, the max dye-equivalent concentration is 37 nM (active).
Take `c1coc(-c2nc3nc4ccccc4n3nc2-c2ccco2)c1`: the max dye-equivalent concentration entry is “inactive”.
As to `COC(=O)[C@H](C)NC(=O)Nc1ccc(OC(F)(F)F)cc1`, the max dye-equivalent concentration entry is “inactive”.
With `CCOC(=O)C1CCN(C(=O)CC2C(=O)N(Cc3ccccc3)C(C)c3nc4ccccc4n32)CC1` (stereo not given), the max dye-equivalent concentration result is “inactive”.
For `CC1(C)Oc2ccc(C(=O)N3CCOCC3)cc2N(CC(=O)Nc2ccccc2)C1=O`, the max dye-equivalent concentration result is “inactive”.
For `Cc1cc(-n2nc(C)cc2C)n2ncc(-c3ccccc3)c2n1` the value was “inactive”; for `CCOc1ccc(CCNC(=O)C2CCN(c3ccc(N4CCOCC4)nn3)CC2)cc1OCC`, 410 nM (active); for `COc1ccc(OCCCC(=O)Nc2nnc(C3CCCO3)s2)cc1` (stereo not given), “inactive”.
Turning to `O=c1c(-c2ccc(F)cc2)nc2cncnc2n1-c1ccccc1`, the max dye-equivalent concentration entry is “inactive”.
For `C=CCn1c(COc2cccc3cccnc23)nnc1SCC(=O)OC`, the max dye-equivalent concentration entry is “inactive”.
With `Cc1ccc(S(=O)(=O)N2CCN(C(=O)CCC(=O)NC3CCCc4ccccc43)CC2)cc1` (stereo not given), the max dye-equivalent concentration entry was “inactive”.
With `Cc1ccc(Cn2nnc3c(=O)n(CC(=O)N4CCCCC4)cnc32)cc1`, the max dye-equivalent concentration result is “inactive”.
On to `NC(=O)CSc1c[nH]c2ccccc12`, for which the max dye-equivalent concentration result was “inactive”.
For `Cn1c(=O)c2c(nc(OCc3cccnc3)n2Cc2ccccc2)n(C)c1=O` the value was “inactive”; for `CCOc1ccc(CNC(=O)C2CCC(=O)N2C2CCCC2)cc1OC` (stereo not given), “inactive”; for `CNC(=O)c1cc2c(ccc3ccccc32)oc1=N`, 9900 nM (active).
On to `CCOC(=O)c1ccc(N2C(=O)CC(N3CC(C)OC(C)C3)C2=O)cc1` (stereo not given), for which the max dye-equivalent concentration entry was “inactive”.
With `Cc1ccc(S(=O)(=O)N2CCC(C(=O)N[C@@H](C)C(=O)NCCc3ccccc3)CC2)cc1`, the max dye-equivalent concentration result is “inactive”.
For `O=c1c2ccccc2oc2nc(C3CCCCC3)n(Cc3ccco3)c(=O)c12` the value was “inactive”; for `Cc1ccccc1NC(=O)CNc1ccccc1N1CCCCC1`, “inactive”.
On to `CCOC(=O)N1CCN(C(=O)CN(C2CCCCC2)S(C)(=O)=O)CC1`, for which the max dye-equivalent concentration entry was “inactive”.
Regarding `O=C(Nc1cccc(F)c1)N1CCC2(CC1)CCN(S(=O)(=O)c1ccccc1)CC2`, the max dye-equivalent concentration result was “inactive”.
Regarding `Cc1cc(Cl)c(S(=O)(=O)NCc2cccnc2)cc1OCC(N)=O`, the max dye-equivalent concentration result was “inactive”.
For `O=C(NCCc1ccc2c(c1)OCCO2)c1cc2ccccc2o1` the value was “inactive”.
For the compound `Fc1ccc(-c2nnc3sc(-c4ccc5c(c4)OCO5)nn23)cc1`, the max dye-equivalent concentration was 26 nM (active).
As to `Cc1noc(C)c1CSc1nnc2ccc3ccccc3n12`, the max dye-equivalent concentration result is “inactive”.
Turning to `COc1ccc(S(=O)(=O)N2CCN(C(=O)c3cccs3)CC2)cc1OC`, the max dye-equivalent concentration was 3300 nM (active).
For the compound `Cc1nc(NC(CC(C)C)C(=O)O)c2nc(C)oc2n1` (stereo not given), the max dye-equivalent concentration result is “inactive”.
Consider `CCOC(=O)c1cnc(-n2nc(C)cc2C)nc1-n1nc(C)cc1C`, for which the max dye-equivalent concentration result is “inactive”.
For the compound `COc1ccc(S(=O)(=O)N2CCCCC2)cc1Br`, the max dye-equivalent concentration entry is “inactive”.
On to `COc1ccc(C(=O)OCC(=O)c2ccc(C)c(S(=O)(=O)N3CCOCC3)c2)cc1OC`, for which the max dye-equivalent concentration result is “inactive”.
Consider `c1ccc(-c2[nH]ncc2-c2nc3ccccc3[nH]2)cc1`, for which the max dye-equivalent concentration entry is “inactive”.
On to `COCCOC(=O)C1=C(C)NC(=O)CC1c1cc2c(cc1Br)OCO2` (stereo not given), for which the max dye-equivalent concentration result is “inactive”.
As to `c1ccc2c(c1)OCC(c1nn3cnnc3s1)O2` (stereo not given), the max dye-equivalent concentration result was “inactive”.
On to `CN(C(=O)COc1ccccc1)c1nnc(-c2ccncc2)s1`, for which the max dye-equivalent concentration entry is “inactive”.
On to `Cc1cc(=O)[nH]c(SCC(=O)N2c3ccccc3CC2C)n1` (stereo not given), for which the max dye-equivalent concentration result was “inactive”.
In the case of `O=C(O)C1CC(=O)N(Cc2cccnc2)C1` (stereo not given), the max dye-equivalent concentration result was “inactive”.
Regarding `COC(=O)CN(c1cccc(C(C)=O)c1)S(C)(=O)=O`, the max dye-equivalent concentration entry was “inactive”.
Turning to `COc1ccc(Cl)cc1NC(=O)C1CC(=O)N(c2ccc(F)cc2)C1` (stereo not given), the max dye-equivalent concentration entry was “inactive”.
As to `CCn1c(CSc2ncccn2)nnc1SCC(=O)N1c2ccccc2CC1C` (stereo not given), the max dye-equivalent concentration entry is “inactive”.
For `CN(C)C(=O)c1ccc(-c2cncnc2NC2CCNCC2)cc1` the value was “inactive”; for `O=c1[nH]c(=O)n(Cc2ccco2)c2c1C(C(F)(F)F)(C(F)(F)F)N=C(c1ccco1)N2`, 18 nM (active); for `CCn1c(SCC(=O)c2ccc(Cl)s2)nnc1-c1cccs1`, “inactive”.
For `Cc1ccc(N2CCN(S(=O)(=O)N(C)C)CC2)cc1Cl`, the max dye-equivalent concentration result was “inactive”.
Turning to `COC(=O)NC1(C(F)(F)F)NC(=O)N(C2CCCCC2)C1=O` (stereo not given), the max dye-equivalent concentration result is “inactive”.
For `CC(C)c1ccc(N2CC(C(=O)Nc3nccs3)CC2=O)cc1` (stereo not given) the value was “inactive”.
In the case of `CCOCCCNC(=O)c1c[nH]c2cc(C)ccc2c1=O`, the max dye-equivalent concentration entry was “inactive”.
For `CC(=O)Nc1ccc(N2CCOCC2)c(C(=O)Nc2cccc(C)c2)c1` the value was “inactive”; for `O=C(Nc1nc2cc3c(cc2s1)OCCO3)c1cccc(S(=O)(=O)N2CCOCC2)c1`, 18 nM (active); for `O=C(c1ccco1)N1CCN(C(=O)C2CC(c3ccc(Cl)c(Cl)c3)=NO2)CC1` (stereo not given), “inactive”.
As to `OCCCNCc1ccccn1`, the max dye-equivalent concentration result is “inactive”.
As to `O=S(=O)(c1ccc(Sc2nnc3ccccn23)nc1)N1CCOCC1`, the max dye-equivalent concentration entry was “inactive”.
For the compound `CCOC(=O)c1cc(-c2ccc(Cl)s2)nc2c1c(C)nn2C`, the max dye-equivalent concentration was 180 nM (active).
Regarding `Cn1c(=O)n(C)c2cc(CNc3ccc(N4CCOCC4)c(C(=O)O)c3)ccc21`, the max dye-equivalent concentration was 18 nM (active).
For the compound `O=C(Nc1ncccn1)c1cccs1`, the max dye-equivalent concentration result was “inactive”.
For `CCCCn1c(SCC(=O)NCC2CCCO2)nc2ccc(N3CCOCC3)cc2c1=O` (stereo not given) the value was 62 nM (active).
For `O=C(Cn1[nH]c(=O)c2ccccc2c1=O)Nc1cccc(-c2nnc3n2CCCCC3)c1` the value was “inactive”; for `Cc1ccc(C(=O)CSc2nnc(Cn3nnc4ccccc43)n2C)cc1`, “inactive”.
Take `Fc1ccc(-c2ccc(-c3nn4c(-c5ccco5)nnc4s3)o2)cc1`: the max dye-equivalent concentration was 51 nM (active).
On to `Cn1cc(-c2nc3cnc(N4CCNCC4)nc3n(CCC#N)c2=O)c2ccccc21`, for which the max dye-equivalent concentration result was “inactive”.
In the case of `CC(C)c1nnc(NC(=O)C2CCCN2S(=O)(=O)c2ccc(Cl)cc2)s1` (stereo not given), the max dye-equivalent concentration result is “inactive”.
For `O=C(c1ccco1)N1CCN(C(=O)c2ccc(COc3ccc(F)cc3)o2)CC1` the value was “inactive”.
For `Cc1ccc(C(=O)OCC(=O)NCc2ccc3c(c2)OCO3)s1` the value was “inactive”; for `CCOC(=O)N1CCN(C(=O)c2ccc(S(=O)(=O)c3ccc(C)cc3)c(NC(C)=O)c2)CC1`, “inactive”; for `Cc1ccc(-c2nnn(CC(=O)N(CCO)C(C(=O)NC(C)(C)C)c3ccncc3)n2)cc1` (stereo not given), “inactive”.
In the case of `CN1CCN(c2ncc3nc(-c4ccc(Cl)cc4)c(=O)n(-c4ccccc4)c3n2)CC1`, the max dye-equivalent concentration was 52 nM (active).
For `CCCCNC(=O)CSc1nnc(-c2ccco2)n1C` the value was “inactive”.
Take `CC(=O)CSc1nnc(CSc2ncccn2)n1C1CCCCC1`: the max dye-equivalent concentration result was “inactive”.
As to `C=CCn1c(COc2ccccc2)nnc1SCC(=O)NCC(=O)OCC`, the max dye-equivalent concentration entry is “inactive”.
`COc1ccc2[nH]cc(CCNc3cc(-c4ccccc4CN(C)C)ncn3)c2c1`: the max dye-equivalent concentration entry was “inactive”.
In the case of `CCCCn1c(SCC(=O)NCCc2ccc(OC)c(OC)c2)nc2c1c(=O)n(C)c(=O)n2C`, the max dye-equivalent concentration result is “inactive”.
As for `O=c1c2ccccc2nnn1CSc1nc2sc3c(c2c(=O)n1CC1CCCO1)CCC3` (stereo not given), the max dye-equivalent concentration entry is “inactive”.
For the compound `COc1ccc2c(c1OC)C(=O)OC2c1c(O)nc(SC)n(-c2ccccc2)c1=O` (stereo not given), the max dye-equivalent concentration entry is “inactive”.
